# BioA inh: M. tuberculosis BioA enzyme inhibitors, primary screen, biochemical, plate reader, single point, HTS | hit rate 0.096% among 360,000 | inhibition, % at 9.99 µM | purified M. tuberculosis BioA enzyme; in the data active = inhibition above about 40%
# Vc quorum ag: inducers of Vibrio cholerae quorum light production without autoinducers, primary screen, BH1578 luxS cqsA deficient, single point; V. cholerae BH1578 lux reporter, luminescence, 6 h; activation, % at 18.7 µM; hit rate 0.16% among 350,000; AID 588436, 2011; in the data active = activation mostly above about 9.7%, no sharp cut-off
# FadD28 FP inh: inhibitors of FadD28 bisubstrate probe binding, primary screen, biochemical, fluorescence polarization, single point | hit rate 0.22% among 360,000 | AID 588549, 2011 | inhibition, % at 12.5 µM; in the data active = inhibition above about 8.5%, passing the limit was not always enough
# Y pestis TopoI: Yersinia pestis topoisomerase I inhibitors, primary screen, biochemical, cleavage product accumulation, plate reader, single point; hit rate 0.064% among 360,000; Y. pestis Topo-I cleavage product accumulation; AID 504884, 2011; activity, % at 10 µM; DNA topoisomerase I (Yersinia pestis CO92); in the data active = activity above about 50%, passing the limit was not always enough
# TcdB inh: TcdB glycohydrolase inhibitors, primary screen, biochemical, single point, plate reader. TcdB glycohydrolase enzymatic assay. hit rate 0.24% among 350,000. inhibition, % at 9.99 µM. AID 652162, 2013; in the data active = inhibition above about 10%
# Target sequence (P18177 whole entry, looked up): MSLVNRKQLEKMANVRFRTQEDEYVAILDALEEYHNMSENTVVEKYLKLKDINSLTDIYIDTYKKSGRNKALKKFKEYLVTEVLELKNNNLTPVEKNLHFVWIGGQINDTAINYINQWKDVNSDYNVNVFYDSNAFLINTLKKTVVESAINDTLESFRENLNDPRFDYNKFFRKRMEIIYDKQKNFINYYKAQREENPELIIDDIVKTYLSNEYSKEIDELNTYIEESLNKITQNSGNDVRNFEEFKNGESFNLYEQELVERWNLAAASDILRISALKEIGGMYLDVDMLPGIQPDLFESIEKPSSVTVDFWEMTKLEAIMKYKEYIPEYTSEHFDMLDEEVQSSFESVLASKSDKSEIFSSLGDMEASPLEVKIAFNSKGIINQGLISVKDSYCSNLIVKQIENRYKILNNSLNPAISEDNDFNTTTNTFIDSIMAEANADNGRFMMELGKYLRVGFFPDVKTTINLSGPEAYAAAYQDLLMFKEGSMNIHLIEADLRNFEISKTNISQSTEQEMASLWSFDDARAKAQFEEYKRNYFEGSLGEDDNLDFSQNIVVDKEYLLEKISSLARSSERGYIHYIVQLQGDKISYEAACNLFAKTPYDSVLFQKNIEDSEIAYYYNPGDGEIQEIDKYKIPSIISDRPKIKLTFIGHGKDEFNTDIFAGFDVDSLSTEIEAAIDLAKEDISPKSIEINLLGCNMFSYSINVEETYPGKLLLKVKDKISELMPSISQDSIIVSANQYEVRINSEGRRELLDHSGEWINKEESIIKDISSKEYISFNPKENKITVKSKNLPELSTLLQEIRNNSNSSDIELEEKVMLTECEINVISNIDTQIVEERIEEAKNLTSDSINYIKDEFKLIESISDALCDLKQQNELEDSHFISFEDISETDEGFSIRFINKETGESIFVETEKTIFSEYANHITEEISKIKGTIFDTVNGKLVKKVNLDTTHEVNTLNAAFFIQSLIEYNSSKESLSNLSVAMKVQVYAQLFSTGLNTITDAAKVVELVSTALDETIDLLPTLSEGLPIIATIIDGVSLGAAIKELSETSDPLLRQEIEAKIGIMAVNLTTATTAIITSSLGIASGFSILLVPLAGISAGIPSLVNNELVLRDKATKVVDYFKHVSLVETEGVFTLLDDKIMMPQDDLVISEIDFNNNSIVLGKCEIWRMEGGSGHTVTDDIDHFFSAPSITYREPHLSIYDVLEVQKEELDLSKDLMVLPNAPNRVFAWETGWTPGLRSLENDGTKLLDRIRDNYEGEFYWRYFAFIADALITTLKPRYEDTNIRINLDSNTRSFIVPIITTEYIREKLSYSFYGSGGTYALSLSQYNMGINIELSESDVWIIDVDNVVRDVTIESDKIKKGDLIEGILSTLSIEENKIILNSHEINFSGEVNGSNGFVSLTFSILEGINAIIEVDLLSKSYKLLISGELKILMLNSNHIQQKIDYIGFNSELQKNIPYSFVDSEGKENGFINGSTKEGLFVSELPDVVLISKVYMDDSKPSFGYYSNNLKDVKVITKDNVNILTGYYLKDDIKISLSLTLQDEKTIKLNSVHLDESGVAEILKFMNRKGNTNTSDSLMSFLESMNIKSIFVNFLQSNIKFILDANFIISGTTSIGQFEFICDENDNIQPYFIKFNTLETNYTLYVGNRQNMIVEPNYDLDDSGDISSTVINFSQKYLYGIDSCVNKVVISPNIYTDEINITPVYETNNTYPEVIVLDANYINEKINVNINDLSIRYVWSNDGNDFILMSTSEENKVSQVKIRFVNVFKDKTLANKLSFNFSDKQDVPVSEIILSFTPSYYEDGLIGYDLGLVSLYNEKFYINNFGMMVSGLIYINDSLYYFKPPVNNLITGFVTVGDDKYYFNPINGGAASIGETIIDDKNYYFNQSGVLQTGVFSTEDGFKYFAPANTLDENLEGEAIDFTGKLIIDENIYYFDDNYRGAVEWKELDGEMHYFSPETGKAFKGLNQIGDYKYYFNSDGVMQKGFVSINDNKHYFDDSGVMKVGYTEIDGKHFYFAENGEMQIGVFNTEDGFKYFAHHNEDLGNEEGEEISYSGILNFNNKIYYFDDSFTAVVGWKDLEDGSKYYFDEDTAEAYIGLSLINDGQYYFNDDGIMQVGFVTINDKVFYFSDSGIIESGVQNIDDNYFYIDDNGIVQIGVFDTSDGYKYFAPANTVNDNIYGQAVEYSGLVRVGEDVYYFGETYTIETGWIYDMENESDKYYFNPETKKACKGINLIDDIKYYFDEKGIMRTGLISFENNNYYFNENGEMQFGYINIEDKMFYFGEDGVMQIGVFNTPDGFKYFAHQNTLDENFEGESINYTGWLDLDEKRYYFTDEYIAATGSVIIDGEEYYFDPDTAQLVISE
# * = called active by the depositor; i = inactive; / = not tested or not shown; ! = not confirmed by another sample. This is a sample that favours compounds with a hit; in the whole collection about 0.61% have one here.
SMILES,BioA inh,Vc quorum ag,FadD28 FP inh,Y pestis TopoI,TcdB inh
COc1cc(/C=N/Nc2nc(N3CCCC3)nc(N3CCCC3)n2)ccc1O,-2.3,0.2,-1.1,2.5,/
COc1cccc(NC(=O)N(C)C[C@@H]2Oc3ncc(/C=C/c4ccccc4)cc3C(=O)N([C@H](C)CO)C[C@H]2C)c1,1.0,/,/,/,1.3
COc1ccccc1CNC(=O)C[C@H]1C[C@@H]2c3cc(NC(=O)NC4CCCC4)ccc3O[C@@H]2[C@@H](CO)O1,0.6,/,/,/,-0.3
O=C(C[C@H]1CC[C@@H]2NC[C@@H](O)COC[C@H]2O1)Nc1nccs1,-0.6,/,/,/,-0.9
O=C(N[C@@H](Cc1c[nH]c2ccccc12)C(=O)O)C1CCN(S(=O)(=O)c2cccs2)CC1,0.7,-1.9,-2.3,-4.8,10.5*
CCn1cc(CN2CCC(C(=O)Nc3ccc(Oc4cccnc4)cc3)CC2)c(C)n1,-2.0,-1.7,13.3*,2.8,2.4
Cc1nn(-c2ccccc2)c(Cl)c1/C=N/Nc1ccc(S(=O)(=O)Nc2ccccc2C(=O)O)cc1[N+](=O)[O-],-2.0,-0.2,12.0*,1.7,/
N#C/C(N=Nc1ccccc1O)=N\Nc1ccccc1O,-0.9,1.2,9.4*,-39.7,0.9
CCC(=O)N1CC[C@@H]2[C@H]1c1cc(-c3ccc(OC)cc3)ccc1N(C)[C@H]2CO,/,/,/,/,11.3*
COc1ccc(NC(=O)N(C)C[C@@H]2Oc3ccc(NC(=O)NC4CCCCC4)cc3CC(=O)N([C@@H](C)CO)C[C@H]2C)cc1,0.4,/,/,/,-0.7
CC1(OC(=O)C2CCCC2)C(=O)C=C2C=C(c3ccsc3)OC=C2C1=O (stereo not given),-1.6,i,4.9,-8.4,-0.9
C=CC(C)(C)c1c2occc2c(O)c2ccc(=O)oc12,-0.3,-0.3,14.2*,1.1,-0.3
COc1ccc(NC2CCCN(C(=O)CN3CCOC3=O)C2)cc1 (stereo not given),0.4,i,0.7,-3.0,1.0
Nn1c(SCc2ccccc2F)nnc1-c1ccccn1,0.4,-0.6,-0.8,1.2,13.7*
O=[N+]([O-])c1ccc(S(=O)(=O)Nc2nc(-c3ccccc3)cs2)cc1,2.1,i,1.7,3.7,12.6*
CCN(CC)S(=O)(=O)c1ccc(NC(=O)c2ccc(NS(C)(=O)=O)cc2)cc1,-1.8,i,-4.5,4.5,/
COc1c2ccoc2c(OC)c2oc(=O)ccc12,1.0,0.2,-1.0,2.9,0.5
Nc1nc(Cl)cc(NCCc2ccc(O)cc2)n1,/,i,-2.6,-5.8,13.5*
CN1/C(=C/C=C/c2n(C)c3cc([N+](=O)[O-])c([N+](=O)[O-])cc3[n+]2C)C(C)(C)c2ccccc21,11.7,0.8,-3.4,-17.5,12.5*
Cc1ccc(C(=O)N2N=C(c3cccc(NS(C)(=O)=O)c3)CC2c2cccs2)cc1 (stereo not given),2.2,-0.7,-1.8,5.8,0.5
CCCn1nnnc1NCc1ccc(F)cc1,/,i,-2.7,-4.6,-0.1
Cc1ccc(C2CC(=O)NC(SCC(=O)Nc3nccs3)=C2C#N)cc1 (stereo not given),-0.8,25.0*,12.5*,-8.1,/
C/C(Cl)=C/CSc1nnc2n(N)c(=O)c3ccccc3n12,/,32.7*,1.1,3.1,/
C[C@@H]1CCCCO[C@@H](CN(C)C(=O)Cc2ccccc2)[C@@H](C)CN([C@H](C)CO)C(=O)c2cc(NC(=O)Cc3ccccc3)ccc2O1,-2.0,/,/,/,-0.4
C=CCn1cc(CN2CCC(C(=O)Nc3ccc(Oc4cccnc4)cc3)CC2)c(C)n1,-1.1,-12.7,15.6*,-1.6,-9.9
SMILES,BioA inh,Vc quorum ag,FadD28 FP inh,Y pestis TopoI,TcdB inh
COc1cc(/C=C2/C(=O)NN(c3ccc(Cl)cc3)C2=O)cc(OC)c1O,3.1,-0.3,8.9*,-2.2,5.5
Cc1nc(N)nc(N)c1Oc1ccc(Cl)cc1,-0.2,525.6*,0.1,1.4,1.2
CCOc1ccc(C=NNc2ccc(S(=O)(=O)Nc3ccccc3C(=O)O)cc2[N+](=O)[O-])cc1,-2.8,i,5.2,3.2,1.2
O=C(CC1CCCCC1)Nc1ccccc1-c1ccccc1,/,i,-0.3,20.3,1.0
C[C@H](CO)N1C[C@H](C)[C@H](CN(C)C(=O)Nc2cccc3ccccc23)Oc2ncc(C#Cc3ccc(C(F)(F)F)cc3)cc2C1=O,-1.1,/,/,/,0.8
CCCC(=O)Nc1ccc2c(c1)OC[C@H](C)N(Cc1ccc(-c3ccccn3)cc1)C[C@H](C)[C@@H](OC)CN(C)C2=O,/,/,/,/,-0.9
Cc1ccc(S(=O)(=O)Nc2ccc3c(c2)C(=O)N([C@H](C)CO)C[C@@H](C)[C@H](CN(C)C(=O)Nc2ccc(F)cc2)O3)cc1,-2.8,/,/,/,-0.4
O=C(Nc1nnc(-c2ccco2)o1)C1CC1,0.2,-0.3,-0.9,-2.3,10.0*
COc1ccccc1C1/C(=C(/O)c2ccccc2)C(=O)C(=O)N1CCO (stereo not given),/,-0.9,-3.4,-1.3,/
CS(=O)(=O)Nc1cccc(C2=NN(C(=O)c3ccccc3)C(c3cccs3)C2)c1 (stereo not given),4.9,-0.4,-3.8,3.6,12.7*
CC1CCCC(C)N1C(=C(Cl)Cl)C(=C1SCCS1)[N+](=O)[O-] (stereo not given),/,-0.6,16.3*,14.5,-0.2
COc1cc([N+](=O)[O-])cc(/C=C2/SC(=S)N(Cc3ccccc3)C2=O)c1O,0.8,-0.8,47.3*,-22.5,-0.5
CCn1c(C)nc2cc(C(=O)N/N=C/c3ccc(OC)cc3)ccc21,/,0.2,-2.2,-3.1,0.4
O=C(C[C@@H]1C[C@@H]2c3cc(NC(=O)CC4CC4)ccc3O[C@@H]2[C@H](CO)O1)NCc1cc(F)ccc1F,-2.0,/,/,/,-0.1
CCOC(=O)C1=C(C)NC(=S)N(C(C)=O)C1c1ccc(OC)c(OC)c1 (stereo not given),1.2,i,-0.1,0.7,1.2
CCC(=O)c1ccc(OCC(=O)O)cc1,/,-2.1,-0.3,-1.3,/
COc1cc(/C=C2\SC(=S)N(CC(=O)O)C2=O)ccc1OS(=O)(=O)c1ccc(C)cc1,2.9,-0.7,9.7*,29.4,3.8
CC(C)NC(=O)N1CC[C@@H]2[C@@H](CO)N(C)c3ccc(-c4ccc(F)cc4)cc3[C@@H]21,/,/,/,/,11.7*
CN(CC(=O)Nc1cccc(F)c1)C(=O)Cn1c(=O)cnc2ccccc21,/,i,54.9*,-3.5,-0.2
Cc1ccc(S(=O)(=O)Oc2ccc(/C=N/NC(=O)c3nn(C)cc3[N+](=O)[O-])cc2)cc1,/,-0.1,-7.5,21.6,13.9*
CN1C(=O)c2cc(NC(=O)C3CCOCC3)ccc2OC[C@H]2O[C@@H](CC(=O)NCC3CC3)CC[C@@H]21,-3.3,/,/,/,0.5
CNC[C@H]1Oc2c(cccc2N(C)C)C(=O)N([C@H](C)CO)C[C@H]1C,-1.9,/,/,/,-1.3
CCCCOc1[nH]c2nc(-c3ccco3)n(Cc3ccco3)c(=N)c2c1C#N,/,i,10.9*,-5.1,/

# Screening data (PubChem BioAssay)
